Source: PubChem BioAssay (National Center for Advancing Translational Sciences (NCATS))
A selection: hits, their analogues and other compounds. The true share with any hit is near 5.8%.
MCF10A rerep – inducers of DNA re-replication in MCF 10A breast cells. MCF 10A DNA re-replication, Hoechst nuclear intensity, 48 h. Potency, µM (doses to about 46.1 µM), without a hit: at the top dose activity, positive = re-replication, most hits filed as activators. 350,000 tested, 2.9% active. AID 624296; note: % of control where 0% means no effect; nearly all actives have a fitted effect of over 50% in size
PINK1 modulator – PINK1 expression modulation; Potency, µM (titrated, usually from 76.6 µM), for the others: at the highest dose activation (PINK1 increase), most hits filed as activators; AID 624263; PINK1 immunofluorescence, high-content cytometry, 24 h; 410,000 tested, 0.2% active; active = well fitted activation curve with a large enough effect; inconclusive = small, poorly fitted or top-dose-only effect; cell line not stated here; note: % of control where 0% means no effect; nearly all actives have a fitted effect of over 65% in size
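Stable cell line treated 24 h with compounds at 5 concentrations (CCCP controls), then fixed and immunostained for PINK1 plus nuclear and cell stains; PINK1 immunofluorescence quantified by laser-scanning microplate cytometry.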
KB-V1 MDR tox – kills drug-selected multidrug resistant KB-V1 cells; AID 1347076; KB-V1 MDR cells viability, CellTiter-Glo, 72 h; 400,000 tested, 3.4% active; Potency, µM (titrated, usually from 46.1 µM), actives largely listed as cytotoxic; note: % is set by controls: 0 for no effect and ±100 for the full control effect; nearly all actives have a fitted effect of over 60% in size
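KB-V1, DMEM (no phenol red) + 10% FBS; cpd pin-transferred, titration series; 72 h, 37 degrees C; CellTiter-Glo, luminescence. Data normalized, curve-fit.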
SW480 rerep – inducers of DNA re-replication in SW480 colon cancer cells. SW480 DNA re-replication, Hoechst DNA content imaging, 48 h. Potency, µM (titrated, usually from 46.1 µM), for inactives: at the highest dose re-replication activation, actives largely listed as activators. 340,000 tested, 1.8% active; note: % of control where 0% means no effect; nearly all actives have a fitted effect of over 55% in size
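Hoechst fluorescence of nuclei (405 nm excitation, 500-530 nm emission) measured by plate-scanning imager after 48 hr compound exposure at 37 C; re-replication scored as increased number of nuclei with elevated intensity.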
12-LOX inh – inhibitors of human 12S-lipoxygenase ALOX12. P18054. 580,000 tested, 1.1% active. purified 12hLO, xylenol orange hydroperoxide absorbance. Potency, µM (titrated, usually from 108 µM), for the others: top-dose activity change, negative = inhibition, hits mostly inhibitors; note: % is set by controls: 0 for no effect and ±100 for the full control effect
Target sequence (P18054 whole entry, looked up): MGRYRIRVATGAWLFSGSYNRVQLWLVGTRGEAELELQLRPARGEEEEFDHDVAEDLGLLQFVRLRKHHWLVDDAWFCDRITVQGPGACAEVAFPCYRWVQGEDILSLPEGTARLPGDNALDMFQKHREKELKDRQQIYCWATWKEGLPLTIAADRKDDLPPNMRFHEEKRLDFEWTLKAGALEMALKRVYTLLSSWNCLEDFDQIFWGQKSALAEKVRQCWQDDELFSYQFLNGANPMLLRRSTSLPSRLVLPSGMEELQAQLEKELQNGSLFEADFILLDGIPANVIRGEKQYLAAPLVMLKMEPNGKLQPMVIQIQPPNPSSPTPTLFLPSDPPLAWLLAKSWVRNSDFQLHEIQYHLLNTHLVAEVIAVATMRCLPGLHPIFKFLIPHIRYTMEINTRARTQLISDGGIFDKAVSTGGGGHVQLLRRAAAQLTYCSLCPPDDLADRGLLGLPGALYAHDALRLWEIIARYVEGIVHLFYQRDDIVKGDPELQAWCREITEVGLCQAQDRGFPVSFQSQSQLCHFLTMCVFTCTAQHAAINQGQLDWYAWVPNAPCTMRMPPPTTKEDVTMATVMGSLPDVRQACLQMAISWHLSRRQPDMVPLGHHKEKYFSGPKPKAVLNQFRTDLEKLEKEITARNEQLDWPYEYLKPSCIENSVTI
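Purified human 12hLO (150 nM final) in 25 mM Hepes, 0.01% Triton X-100, pH 7.0 was preincubated 15 min at room temperature with compound. Then 40 uM arachidonic acid was added, 30 min. Hydroperoxide was read by Fe-XO absorbance ratio 573/405 nm.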
KB-3-1 tox – kills parental KB-3-1 adenocarcinoma cells; Potency, µM (highest dose often 46.1 µM), usual class: cytotoxic; 400,000 tested, 1.4% active; KB-3-1 viability, CellTiter-Glo ATP luminescence, 72 h; AID 1347075; note: % is set by controls: 0 for no effect and ±100 for the full control effect; nearly all actives have a fitted effect of over 60% in size
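KB-3-1 cells, DMEM (no phenol red) + 10% FBS; compound by pin transfer, 72 h, 37 °C. Readout: CellTiter-Glo luminescence after 10 min. Data normalized, curve-fitted.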
An asterisk follows results filed as active; i = inactive; ? = inconclusive; . = no result shown; [ ] = remark or other dose. Unless noted, calls come from the whole dose curve; as a rule, active = well fitted curve in the direction sought with a large enough effect; inconclusive = small, poorly fitted or top-dose-only effect, or another doubt; inactive = no such curve, though single readings can be large; an effect the other way counts as inactive or inconclusive. Potency is the fitted concentration of half-maximal effect.

SMILES	MCF10A rerep	PINK1 modulator	KB-V1 MDR tox	SW480 rerep	12-LOX inh	KB-3-1 tox
Cc1cccc2sc(N(CCN(C)C)C(=O)/C=C/c3cccs3)nc12	23µM*	3%	18µM*	?	?	?
CC(C)(C)c1ccc(-c2nc(N)nc(N)n2)cc1	1%	5%	i	-5%	91%	i
CCc1ccc(C(=O)COC(=O)c2cc([N+](=O)[O-])ccc2N2CCOCC2)cc1	4.6µM*	5%	6.5µM*	10µM*	-4%	?
CC(C)CCN1CCCC2(C1)C(=NC1CCCCC1)NC(=O)N2c1cc(F)cc(F)c1 (configuration not stated)	.	.	.	.	-1%[6.33 µM]	.
CC(=O)Nc1cccc(-c2ccnc3c2CC(C(=O)NCc2ccco2)O3)c1 (configuration not stated)	.	11%	i	.	-3%	5.8µM*
N#Cc1ccc(N2Cc3ccccc3C2=NC(=O)c2cccnc2Cl)cc1	?	0%	16µM*	3%	-27%	?
O=C(c1cccs1)c1no[n+]([O-])c1C(=O)c1cccs1	12µM*	-2%	?	13µM*	.	?
CCCCc1cc(=O)oc2c(C)c(OC(C)C(=O)NCc3cccnc3)ccc12 (configuration not stated)	.	.	.	.	2%	.
CCCCOCCCNC(=O)C[C@@H]1C[C@@]2(C(=O)OCC)CCC=C2N(Cc2ccc3c(c2)OCO3)C1=O	.	0%	?	.	?	i
O=C(COC(=O)c1cc([N+](=O)[O-])ccc1NCc1ccccc1Cl)NCC(F)(F)F	21µM*	3%	i	0%	-13%	i
O=C(c1ccccc1)c1ccc(-c2ccc(O)cc2)cc1	23µM*	6%	?	16µM*	10%	?
CCOc1ccc2c(c1)C(NC(C)=O)C(=O)N2CCN1CCOCC1 (configuration not stated)	0%	1%	i	?	0%	i
CN1CCN(C(=O)C2CCCN(c3nc(Cl)nc4nc[nH]c34)C2)CC1 (configuration not stated)	.	.	.	.	-9%	.
CCN(CC)C(=O)CC(c1cc(OC)c(OC)c(OC)c1)c1c(OC)cc(OC)c2c(-c3ccccc3)cc(=O)oc12 (configuration not stated)	-3%	3%	i	1%	40µM*	?
Cc1ccc2nc(C)c(C(=O)NCC(=O)Nc3c(C)cccc3C)cc2c1	.	.	.	.	21%	.
CCCC(=O)Nc1nn(C)c2nc3c(C)cccc3cc12	?	5%	i	?	-7%	i
C=C(C)c1cccc(C(C)(C)NC(=O)Nc2ccccc2OCC)c1	?	13%	i	0%	4%	i
COc1cccc(CNCc2c(C(=O)O)c(C)n(Cc3cc(C)ccc3C)c2C)c1OC	.	.	.	.	-13%	.
Cn1c(=O)c2c(ncn2Cc2ccc(Cl)c(Cl)c2)n(C)c1=O	17%	2%[38.3 µM]	2.6µM*	8%	-2%	?
C=CCn1c(-c2ccc(OC)cc2)csc1=Nc1c(C)n(C)n(-c2ccccc2)c1=O	1%	-3%	8.2µM*	2%	-14%	16µM*
CC(C)C(=O)NCCNC(=O)c1ccc2ccccc2n1	.	.	.	.	-8%	.
C=CCn1c(SCc2nc3ccccc3[nH]2)nnc1-c1ccc(OC)cc1	22%	-3%[38.3 µM]	4.6µM*	-8%	17%	i
